Among the test systems are NCI-H23 lung; NCI-H226 lung; NCI-H322M lung; HOP-62 NSCLC; NCI-H460 lung; HOP-92 NSCLC; NCI-H522 lung; A549/ATCC NSCLC; 786-0 renal; COLO 205 colon.
Common to all, as to experiment: NCI-60 one-dose screen, 48 h (100 = growth as untreated, 0 = no growth, -100 = all killed)
What all share (conditions): 10 µM unless noted

About 83,000 compounds went through this panel and 20% of them were active in at least one assay; those are over-represented in the sample as a whole.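 Interpretation: 100, growth as untreated; towards 0, rising growth inhibition; 0, no net growth; 0 to -100, cell death. Compounds scoring below 10 were considered active.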 Unmarked numbers belong to inactive results. Calls of active or inactive are those of the source.

On to `CCO/C=N/C1=C(C#N)C(c2ccc(F)cc2)c2sc3c(F)cccc3c2O1` (stereo not given), for which the growth was 61.2% in the assay on NCI-H23 lung; 67.8% with NCI-H226 lung; 65.4% in the assay on NCI-H322M lung; 50.9% in the assay on HOP-62 NSCLC; 16.3% in the assay on NCI-H460 lung; 58.8% in the assay on HOP-92 NSCLC. For the same compound, the growth in the assay with NCI-H522 lung is -22% (active); in the assay with A549/ATCC NSCLC, 40.6%; in the assay on 786-0 renal, 35.2%; in the assay on COLO 205 colon it was 78.3%.

Take `O=C(CSc1nc(-c2ccccc2)cc(=O)[nH]1)Nc1nc(-c2ccccc2)cs1`: the growth with NCI-H23 lung is 84.3%; with NCI-H226 lung, 76.2%; with NCI-H322M lung it was 93.4%; in the assay with HOP-62 NSCLC, 109%; in the assay with NCI-H460 lung, 106%; in the assay with HOP-92 NSCLC it was 72.5%. In addition, the growth in the assay with NCI-H522 lung is 74.4%; in the assay with A549/ATCC NSCLC it was 95.3%; in the assay with 786-0 renal, 103%; in the assay with COLO 205 colon, 115%.

Take `O=C1c2ccccc2C(=O)c2c1c(C(=O)NCc1ccccc1)c1ccccn21`: the growth with NCI-H23 lung is 101%; with NCI-H226 lung, 100%; in the assay with NCI-H322M lung it was 99.4%; in the assay with HOP-62 NSCLC, 94.4%; with NCI-H460 lung, 107%; with HOP-92 NSCLC, 91.7%. Also, the growth in the assay with NCI-H522 lung was 73.4%; in the assay on A549/ATCC NSCLC, 76.8%; with 786-0 renal, 94.5%; in the assay on COLO 205 colon it was 108%.

In the case of `COc1ccc2nc(Cl)c(/C=C3\CC(c4ccccc4)=NN(c4ccccc4)C3=O)cc2c1`, the growth with NCI-H23 lung was 78.8%; in the assay with NCI-H226 lung, 55.6%; in the assay with NCI-H322M lung, 74.6%; in the assay on HOP-62 NSCLC, 48.4%; in the assay on NCI-H460 lung it was 67.8%; with HOP-92 NSCLC it was -20.3% (active). For the same compound, the growth is 65.6% with NCI-H522 lung, 65.2% in the assay on A549/ATCC NSCLC, -4.27% (active) in the assay with 786-0 renal and 99.3% in the assay with COLO 205 colon.

`N#Cc1cncc(-c2ccc3ncnc(Nc4cccc(Cl)c4)c3c2)c1`: the growth was 62.4% with NCI-H23 lung; 69.9% in the assay with NCI-H226 lung; 28.7% with NCI-H322M lung; 61.5% in the assay on HOP-62 NSCLC; 75.2% in the assay on NCI-H460 lung; 18.6% in the assay on HOP-92 NSCLC. Further, the growth was 65.2% in the assay with NCI-H522 lung, 62.3% in the assay on A549/ATCC NSCLC, 61.6% in the assay with 786-0 renal and 96.6% with COLO 205 colon.

With `CCOc1c(OC)cc2c(c1O)C(=O)N[C@@H]1[C@@H](O)[C@@H](O)[C@H](O)C[C@@H]21`, the growth in the assay with NCI-H23 lung is 107%; in the assay on NCI-H226 lung it was 99.8%; in the assay on NCI-H322M lung, 103%; in the assay with HOP-62 NSCLC, 98.6%; with NCI-H460 lung it was 112%; with HOP-92 NSCLC, 85.2%. Further, the growth in the assay with NCI-H522 lung was 92.3%; with A549/ATCC NSCLC, 94.7%; with 786-0 renal it was 102%; in the assay with COLO 205 colon it was 115%.

Regarding `O=C(CN1CCCCCC1)Nc1nc2ccc(NCc3ccc(Cl)cc3)cc2s1`, the growth is 97.3% with NCI-H23 lung; 93.5% in the assay with NCI-H226 lung; 108% in the assay on NCI-H322M lung; 103% in the assay on HOP-62 NSCLC; 97% in the assay with NCI-H460 lung; 90.9% in the assay with HOP-92 NSCLC. For the same compound, the growth in the assay on NCI-H522 lung was 84.7%; with A549/ATCC NSCLC it was 98.7%; with 786-0 renal, 104%; in the assay on COLO 205 colon, 109%.

`c1ccc(CCNc2c3ccccc3nc3ccccc23)cc1`: the growth is 38.6% in the assay on NCI-H23 lung; 56.3% with NCI-H226 lung; 46.6% with NCI-H322M lung; 55.1% with HOP-62 NSCLC; 15.3% with NCI-H460 lung; -1.55% (active) with HOP-92 NSCLC. Moreover, the growth was 39.8% in the assay on NCI-H522 lung, 32.7% with A549/ATCC NSCLC, 38.1% with 786-0 renal and 21.2% in the assay on COLO 205 colon.

As to `CC1(C)CC[C@]2(CO)CC[C@]3(C)[C@H](CC[C@@H]4[C@@]5(C)CCCNC(C)(C)[C@@H]5CC[C@]43C)[C@H]2[C@H]1O`, the growth with NCI-H23 lung is 88.1%; in the assay with NCI-H226 lung, 103%; with NCI-H322M lung, 93.8%; in the assay on HOP-62 NSCLC, 98%; with NCI-H460 lung, 11.7%; in the assay with HOP-92 NSCLC, 83.8%. For the same compound, the growth in the assay with NCI-H522 lung is 92.1%; in the assay on A549/ATCC NSCLC it was 73%; in the assay with 786-0 renal, 96.7%; in the assay on COLO 205 colon, 0.611% (active).

Turning to `CCc1ccc(CCC(=O)Nc2ncc(Cc3cc(Cl)ccc3Cl)s2)o1`, the growth in the assay with NCI-H23 lung is 48.4%; in the assay on NCI-H226 lung, 42.8%; in the assay on NCI-H322M lung, 36.7%; in the assay on HOP-62 NSCLC it was 29.9%; in the assay on NCI-H460 lung, 10.3%; in the assay with HOP-92 NSCLC it was 51.6%. In addition, the growth with NCI-H522 lung was 3.35% (active); with A549/ATCC NSCLC, 22.5%; with 786-0 renal, 30.5%; with COLO 205 colon, 8.61% (active).

For the compound `COc1cc(OC)c(/C=C/C(=O)c2c(O)cc(OC)c(C3CCN(C)CC3)c2OC)c(OC)c1`, the growth is -58.8% (active) in the assay on NCI-H23 lung; -47.7% (active) in the assay with NCI-H226 lung; -15.8% (active) in the assay with NCI-H322M lung; -96.2% (active) in the assay with HOP-62 NSCLC; -75% (active) in the assay on NCI-H460 lung; -12.2% (active) in the assay with HOP-92 NSCLC. Moreover, the growth in the assay on NCI-H522 lung was -80% (active); in the assay on A549/ATCC NSCLC, -60.7% (active); with 786-0 renal, -97.7% (active); in the assay with COLO 205 colon, -96.7% (active).

`CCN(CC)CCN1C(=O)c2cccc3c(/C=C/CN4C(=O)c5cccc6cccc(c56)C4=O)ccc(c23)C1=O`: the growth is 98.1% in the assay on NCI-H23 lung; 92.7% in the assay on NCI-H226 lung; 97.4% with NCI-H322M lung; 89.5% in the assay with HOP-62 NSCLC; 98.7% with NCI-H460 lung; 88.1% in the assay on HOP-92 NSCLC. For the same compound, the growth is 97.9% in the assay on NCI-H522 lung, 98.8% in the assay with A549/ATCC NSCLC, -9.45% (active) with 786-0 renal and 80.7% in the assay on COLO 205 colon.

With `CC(C)(C)n1cc(-c2ccnc(NCCCNS(=O)(=O)c3cccc4ccccc34)c2)c(-c2cccc(F)c2)n1`, the growth with NCI-H23 lung is 68.3%; in the assay on NCI-H226 lung it was 85.6%; in the assay on NCI-H322M lung, 92.9%; with HOP-62 NSCLC, 92.2%; in the assay with NCI-H460 lung, 73.3%; in the assay with HOP-92 NSCLC, 46.8%. Also, the growth in the assay on NCI-H522 lung is 80.5%; with A549/ATCC NSCLC it was 73.4%; in the assay with 786-0 renal, 71.2%; in the assay with COLO 205 colon, 68.8%.

Regarding `COc1ccc(N2CCC(=S)NC2=S)cc1`, the growth was 99.2% with NCI-H23 lung; 86.4% in the assay with NCI-H226 lung; 105% in the assay on NCI-H322M lung; 108% with HOP-62 NSCLC; 107% in the assay with NCI-H460 lung; 104% in the assay with HOP-92 NSCLC. Moreover, the growth is 87.4% in the assay on NCI-H522 lung, 99.8% in the assay with A549/ATCC NSCLC, 103% in the assay on 786-0 renal and 108% with COLO 205 colon.

For the origin of these results see PubChem BioAssay (NCI).
